Sampled rows, rich in hits. Any-hit rate of the full collection: about 3.5%.
Autofluor counter: compound fluorescence in toxin protease inhibitor counterscreen; fluorescence intensity (concentration not given with the values); compound autofluorescence counterscreen, microsphere flow cytometry; active compounds read high; AID 624483; actives 3.1% (n = 360,000); in the data active means fluorescence intensity above about 16000; inconclusive means no clear call, values can overlap the other calls
BoNT-A LC inh2: blocks Botulinum neurotoxin A light chain protease. multiplex microsphere protease substrate cleavage, flow cytometry. inhibition, % at 10 µM. actives 0.17% (n = 360,000)
BoNT-F LC inh: BoNT F light chain protease inhibition; Multiplex microsphere protease cleavage assay, flow cytometry; actives 0.22% (n = 360,000); inhibition, % at 10 µM; AID 588497; in the data active means inhibition above about 35%, passing the limit was not always enough; inconclusive means no clear call, values can overlap the other calls
Anthrax LF inh2: anthrax lethal factor protease inhibition; multiplex microsphere protease cleavage assay, LF; P15917; actives 0.12% (n = 360,000); inhibition, % at 10 µM; AID 588501
Numbers stand for hits; 0 = inactive; ? = inconclusive. Unless noted, no stated cut-off is given here; in the data, active means inhibition above about 30%; inconclusive means no clear call, values can overlap the other calls; inactive means below that.

SMILES | Autofluor counter | BoNT-A LC inh2 | BoNT-F LC inh | Anthrax LF inh2
O=C(NCCc1ccccn1)c1n[nH]c(=O)c2ccccc12 | 22070 | 0 | 0 | 0
Fc1ccccc1N1CCN(C(c2ccnc3ccccc23)c2nnnn2-c2ccc3c(c2)OCCO3)CC1 (centres undefined) | 0 | 0 | 0 | 0
CC1(C)COC2(OC1)C(=O)Nc1ccccc12 | 0 | 0 | 0 | 0
O=C(Nc1ncc(Cc2ccc(SC(F)F)cc2)s1)c1ccccc1 | 21972 | 0 | 0 | 0
COc1cc2ccccc2cc1C(=O)Nc1ccc(Cc2ccncc2)cc1 | 21333 | 0 | 0 | 0
Cc1csc(Nc2nc(N)c(C(=O)Nc3ccccc3)o2)n1 | 0 | 0 | 0 | 0
COc1cccc(-c2nc(NC(C)C)c3ccccc3n2)c1O | 24838 | 0 | 0 | 0
Cc1ccc2c(c1)CCCN2C(=O)c1ccco1 | 22783 | 0 | 0 | 0
Fc1ccc(-c2nnc3sc(C4COc5ccccc5O4)nn23)cc1 (centres undefined) | 0 | 0 | 0 | 0
CCN(c1ccc(N=Cc2c(O)n(Cc3ccc(OC)cc3)c(=O)c3ccccc23)cc1)C(C)C | 55670 | 37.4 | 52.0 | 0
COc1ccc(NC(=O)N(Cc2ccc3c(c2)OCO3)C2CC(=O)N(c3ccc(OC)cc3)C2=O)cc1 (centres undefined) | 0 | 0 | 0 | 0
CCOC(=O)C1=C(c2ccccc2)NC(=O)NC1c1ccsc1 (centres undefined) | 0 | 0 | ? | 0
CCOC(=O)C1=C(C)NC(=O)C(C(N)=O)C12CCCC2 (centres undefined) | 23702 | ? | 0 | 0
COC(=O)C(C#N)(CCC(=O)c1ccccc1)CCC(=O)c1ccccc1 | 0 | 0 | 0 | 0
CC(C)C[C@H]1CN(CCCC[C@H]2CNC(=O)C(=O)N2CCC2CCCCC2)C(=O)C(=O)N1CC1CCCCC1 | 0 | 0 | 0 | 0
C[C@H]1CN([C@@H](C)CO)C(=O)c2cc(C#Cc3ccccn3)cnc2O[C@@H]1CN(C)Cc1ccccc1 | 0 | 0 | 0 | 0
Cn1cccc1Cc1nnc(SCC(=O)NCc2ccco2)n1-c1ccc(F)cc1 | 22151 | ? | 0 | 0
CC(NC(=O)CNC(=O)c1sc2ccccc2c1Cl)c1cccnc1 (centres undefined) | 0 | 0 | 0 | 0
CC(=NCCN1CCOCC1)c1c(O)n(-c2ccccc2C)c(=O)[nH]c1=O | 23519 | 0 | 0 | 0
COc1cccc(C(=O)N2CCC[C@H]2C(=O)N2CCC[C@H]2C(=O)N[C@@H](C)c2ccccc2)c1 | 0 | 0 | 0 | 0
CC(=NCCN1CCOCC1)c1c(O)n(C2CCCCC2)c(=O)[nH]c1=O | 24874 | 0 | 0 | 0
CCOC(=O)c1ccc(NC(=O)Cn2cccc2)cc1 | 22123 | 0 | 0 | 0
COc1ccc(NC(=O)c2c(-c3c(Cl)cccc3Cl)noc2C)c(OC)c1 | 0 | 0 | 0 | 0
COc1ccc(NC(=O)c2oc3ccccc3c2C)c(OC)c1 | 22634 | ? | 0 | 0
CCCC(=O)N(Cc1cc2cc(OC)ccc2[nH]c1=O)c1ccccc1OC | 0 | 0 | 0 | 0
SMILES | Autofluor counter | BoNT-A LC inh2 | BoNT-F LC inh | Anthrax LF inh2
Cc1cc(NC(=O)c2ccc(Cl)cc2)ccc1NC(=O)c1ccccc1Cl | 0 | 0 | 37 | 0
CCOC(=O)c1ccc(NC(=O)COC)cc1 | 0 | 0 | 0 | 0
Fc1ccccc1N1CCN(Cc2ccc3c(c2)OCO3)CC1 | 21279 | 0 | 0 | 0
COc1cccc(CN(CC(=O)NCC2CCCO2)C(=O)CNS(=O)(=O)c2ccccc2)c1 (centres undefined) | 16841 | 0 | 0 | 0
CCc1c(O)nc(SCC(=O)Nc2ccc(OC)cc2)n(C2CCCCC2)c1=O | 24511 | 0 | 0 | 0
Cc1cccc(NC(=O)/C(C#N)=C\c2cccnc2)c1 | 17179 | 0 | 0 | 0
CCN(CC)C(=O)CSc1nnc([C@@H](NC(=O)OC(C)(C)C)C(C)C)o1 | 17771 | 0 | 0 | 0
Cc1cc(C(=O)N2CCN(C/C=C/c3ccccc3)CC2)no1 | 19463 | 0 | 0 | 0
COc1ccc(C(=O)Nn2c(C3CCC3)nc3ccccc3c2=O)c(OC)c1 | 18494 | 0 | 0 | 0
Cc1nn(Cc2ccc(C(=O)n3cccn3)o2)c(C)c1Br | 0 | 0 | 0 | 0
CC(=O)N(C(C)=O)c1c(N2CCCC2)c2ccccc2oc1=O | 0 | 0 | 0 | 0
O=S(=O)(c1ccc2ccccc2c1)N1CCN(C2CCN(Cc3ccccc3)CC2)CC1 | 23769 | 0 | 0 | 0
CCC1CC(C(=O)O)CC(=O)N1 (centres undefined) | 0 | 0 | 0 | 0
COc1ccc(C(=O)N2CCCC2)cc1 | 0 | 0 | 0 | 0
O=C(CSc1nnc2scc(-c3ccccc3)n12)NCC1CCCO1 (centres undefined) | 21160 | 0 | 0 | 0
CCC1(C)Cc2c(sc3nnn(CC(=O)Nc4ccccc4)c(=O)c23)CO1 (centres undefined) | 0 | ? | 0 | 0
CCCn1nc(NC(=O)C2CCCO2)c2cc3ccc(C)cc3nc21 (centres undefined) | 0 | 0 | ? | 0
O=C(Nc1nnc(-c2ccccc2Cl)s1)C1CCN(S(=O)(=O)c2ccc(Cl)cc2)CC1 | 0 | 0 | 0 | 0
CC(NC(=O)Cc1cccs1)c1ccncc1 (centres undefined) | 24187 | 0 | 0 | 0
COc1cc(NC(=O)C2CC(=O)NC3=C2C(=O)CCC3)cc(OC)c1 (centres undefined) | 20659 | 0 | 0 | 0
CCC(=O)N(C(=O)CC)N1CCN(c2ccncc2S(=O)(=O)N2CCCCC2)CC1 | 0 | 0 | 0 | 0
COc1ccc([C@H]2CC(=O)C[C@@H](CCn3cc(-c4ccc(F)cc4)nn3)O2)cc1 | 0 | 0 | 0 | 0
COc1cc(NC(=O)N2CCc3nc(Nc4cc(Cl)cc(Cl)c4)ncc3C2)cc(OC)c1OC | 0 | 0 | 0 | 0
O=C(Cc1ccccc1)Nc1cccc(-c2nc3ncccc3o2)c1 | 0 | 0 | 0 | 0
Cc1cc(OCCCCN2C(=O)NC(C)(C)C2=O)cc(C)c1Cl | 23207 | 0 | 0 | 0
SMILES | Autofluor counter | BoNT-A LC inh2 | BoNT-F LC inh | Anthrax LF inh2
COC(=O)C[C@H](NC(=O)Cn1cnc2c(NCc3ccccc3)ncnc21)C(=O)OC | 0 | 0 | 0 | 0
O=C(NNC(=O)c1ccncc1)c1ccncc1 | 22444 | 0 | 0 | 0
O=C(NCCO)c1ccc(Cl)c(Cl)c1 | 0 | 0 | 0 | 0
CC12CCC(C(=O)NC(c3ccccc3)c3ccccc3)(OC1=O)C2(C)C (centres undefined) | 22368 | 0 | 0 | 0
CCCC(=O)N1CCC1(C)C(=O)Nc1ccc(-n2cccc2)cc1 (centres undefined) | 0 | 0 | 0 | 0
CC(C)Cn1c(SCc2nc3ccccc3c(=O)[nH]2)nc2ccccc2c1=O | 19467 | 0 | 0 | 0
O=C1c2ccccc2C(=O)N1CCC#C/C=C1\c2ccccc2C(=O)N1c1ccccc1 | 0 | 0 | 0 | 0
Cc1ccsc1CN(C)CC(=O)N(C)CC(=O)Nc1c(Cl)cccc1Cl | 0 | 0 | 0 | 0
CCN1CCN(Cc2c(OC)ccc3ccccc23)CC1 | 19532 | 0 | 0 | 0
CC(=O)NC(=S)Nc1ccc(NC(=O)COc2ccc(Cl)cc2Cl)cc1 | 0 | 0 | 0 | 0
Cc1ccccc1OCC(=O)N/N=C1\CCOc2c(C)cccc21 | 20512 | 0 | 0 | 0
COCCOc1ccc(C(F)(F)F)cc1NC(=O)COC(=O)c1ccc(N2CCCC2=O)cc1 | 0 | 0 | 0 | 0
CC(=O)c1ccc(S(=O)(=O)N2CCC(NC(=O)Nc3cccc(F)c3)CC2)cc1 | 0 | 0 | 0 | 0
CCc1nc2c(OCCOc3ccc(F)cc3)cccn2c1N(C)C(=O)c1ccco1 | 0 | 0 | 0 | 0
COc1ccc(NCC(=O)Nc2ccc(C#N)cc2)cc1Cl | 22730 | 0 | 0 | 0
O=[N+]([O-])c1ccc(Cl)c(/C=N/NC(=S)Nc2ccccc2)c1 | 16957 | ? | 0 | 0
Cc1ccc2sc3ccc(NC(=O)c4ccccc4Cl)cc3c(=O)c2c1 | 22506 | 0 | 0 | 0

From PubChem
